Measurements: PubChem BioAssay (EPA / NIEHS)
Records with an inconclusive call do not appear. Activity calls are given as the source filed them. The calls were made as follows: active = hit-call score of the fitted dose curve at least 0.9, where 1 is the maximum; inconclusive = response in the unintended direction; inactive = score below 0.9.

Assays:
[1] = target: human AKT serine/threonine Kinase 2 (AKT2), AKT2 (gene 208) (UniProt P31751); assay: NVS_ENZ_hAKT2: NovaScreen (NVS) Enzymatic Assay for human AKT serine/threonine Kinase 2 (AKT2) (AID 2283141)
Summary of the method: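 Cell-free fluorescence/electrophoretic mobility shift readout of recombinant human AKT2 activity, 1 h after chemical dosing. Duplicate primary screen at 25 uM, then singleton concentration-response up to 50 uM; loss of signal versus DMSO baseline.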

[2] = target: human Epidermal Growth Factor Receptor (EGFR), EGFR (gene 1956) (UniProt P00533); assay: NVS_ENZ_hEGFR: NovaScreen (NVS) Enzymatic Assay for human Epidermal Growth Factor Receptor (EGFR) (AID 2283151)
Summary of the method: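 Cell-free kinase assay, fluorescence plus electrophoretic mobility shift separating substrate and product, read 1 hour after dosing; loss of signal vs DMSO. Duplicate screen at 25 uM, then concentration-response to 50 uM.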

[3] = target: human Aurora Kinase A - serine/threonine-protein Kinase 6 (AurA), AURKA (gene 6790) (UniProt O14965); assay: NVS_ENZ_hAurA: NovaScreen (NVS) Enzymatic Assay for human Aurora Kinase A - serine/threonine-protein Kinase 6 (AurA) (AID 2283142)
Summary of the method: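 Cell-free enzymatic assay with human Aurora A, 1 hour after dosing. Fluorescent substrate turnover detected after electrophoretic mobility shift separation of substrate and product. Screened at 25 uM, actives retested in concentration-response up to 50 uM.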

[4] = target: human Caspase 8 (CASP8), CASP8 (gene 841) (UniProt Q14790); assay: NVS_ENZ_hCASP8: NovaScreen (NVS) Enzymatic Assay for human Caspase 8 (CASP8) (AID 2283146)
Summary of the method: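 E. coli-expressed enzyme was used in a cell-free fluorogenic substrate assay read 1 h after dosing. Loss of signal was scored relative to DMSO, and the primary screen was run in duplicate at 25 uM.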

[5] = target: human Fibroblast Growth Factor Receptor 1 (FGFR1), FGFR1 (gene 2260) (UniProt P11362); assay: NVS_ENZ_hFGFR1: NovaScreen (NVS) Enzymatic Assay for human Fibroblast Growth Factor Receptor 1 (FGFR1) (AID 2283159);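 also: hits lower the signal so potencies describe inhibitors of the kinase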
Summary of the method: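 Cell-free recombinant kinase with fluorescent substrate, product separated by electrophoretic mobility shift; read 1 hour after dosing, loss of signal relative to DMSO. Initial screen in duplicate at 25 uM, actives followed in concentration series.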

[6] = target: Histone deacetylase 3 (Homo sapiens) (UniProt O15379); assay: NVS_ENZ_hHDAC3: NovaScreen (NVS) Enzymatic Assay for human Histone Deacetylase 3 (HDAC3) (AID 2283163)
Summary of the method: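 Recombinant human HDAC3 with fluorescent substrate, 1 h after dosing; product separated from substrate by electrophoretic mobility shift and read by fluorescence. Primary screen at 25 uM in duplicate; actives (e.g. ≥30% inhibition) retested in concentration-response up to 50 uM.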

[7] = target: human Casein Kinase 1-delta (CK1D), CSNK1D (gene 1453) (UniProt P48730); assay: NVS_ENZ_hCK1D: NovaScreen (NVS) Enzymatic Assay for human Casein Kinase 1-delta (CK1D) (AID 2283148)
Summary of the method: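 Recombinant human CK1-delta, cell-free; fluorescent substrate with electrophoretic mobility-shift separation of product, read 1 h after dosing. Single 25 uM duplicate screen, then concentration-response up to 50 uM; loss of signal vs DMSO.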

[8] = target: human Ephrin type-B Receptor 2 (EphB2), EPHB2 (gene 2048) (UniProt P29323); assay: NVS_ENZ_hEphB2: NovaScreen (NVS) Enzymatic Assay for human Ephrin type-B Receptor 2 (EphB2) (AID 2283156)
Summary of the method: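 Recombinant kinase with fluorescent substrate, product separated by electrophoretic mobility shift, read 1 h after dosing. Duplicate 25 uM screen, then singleton concentration-response to 50 uM max; loss of signal versus DMSO.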

[9] = target: human FYN Proto-Oncogene, Src family Tyrosine Kinase (Fyn), FYN (gene 2534) (UniProt P06241); assay: NVS_ENZ_hFyn: NovaScreen (NVS) Enzymatic Assay for human FYN Proto-Oncogene, Src family Tyrosine Kinase (Fyn) (AID 2283161)
Summary of the method: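 Recombinant enzyme with fluorescent substrate, product separated by electrophoretic mobility shift; read 1 h after dosing. Duplicate 25 uM single-point screen, actives retested in concentration series; loss of signal vs DMSO.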

[10] = target: human Janus Kinase 2 (Jak2), JAK2 (gene 3717) (UniProt O60674); assay: NVS_ENZ_hJak2: NovaScreen (NVS) Enzymatic Assay for human Janus Kinase 2 (Jak2) (AID 2283169)
Summary of the method: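 Cell-free recombinant human JAK2 enzyme activity assay, fluorescence/electrophoretic mobility shift read 1 h after dosing. Screened in duplicate at 25 uM, then concentration-response up to 50 uM; activity as signal loss relative to DMSO.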

[11] = target: human MET Proto-Oncogene, Receptor Tyrosine Kinase (MET), MET (gene 4233) (UniProt P08581); assay: NVS_ENZ_hMet: NovaScreen (NVS) Enzymatic Assay for human MET Proto-Oncogene, Receptor Tyrosine Kinase (MET) (AID 2283180)
Summary of the method: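 Cell-free MET kinase assay using recombinant protein and fluorescent substrate, with mobility-shift separation; read 1 h after dosing. Primary duplicate at 25 uM; actives in singleton concentration-response to 50 uM maximum. Signal loss versus DMSO.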

Chain of Histone deacetylase 3 (Homo sapiens) (O15379 whole entry, looked up): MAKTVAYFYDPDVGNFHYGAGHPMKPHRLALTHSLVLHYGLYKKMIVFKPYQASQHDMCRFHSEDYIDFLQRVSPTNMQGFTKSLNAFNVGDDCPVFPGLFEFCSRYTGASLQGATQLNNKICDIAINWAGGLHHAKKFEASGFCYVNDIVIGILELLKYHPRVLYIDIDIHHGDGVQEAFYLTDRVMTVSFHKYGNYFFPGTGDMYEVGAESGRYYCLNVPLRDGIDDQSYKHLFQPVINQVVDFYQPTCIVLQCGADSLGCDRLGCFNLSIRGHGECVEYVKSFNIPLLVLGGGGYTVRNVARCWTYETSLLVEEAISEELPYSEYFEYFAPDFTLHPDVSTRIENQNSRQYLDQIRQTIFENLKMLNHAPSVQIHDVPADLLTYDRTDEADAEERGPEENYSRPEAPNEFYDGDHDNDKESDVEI
Chain of human Caspase 8 (CASP8), CASP8 (gene 841) (Q14790 whole entry, looked up): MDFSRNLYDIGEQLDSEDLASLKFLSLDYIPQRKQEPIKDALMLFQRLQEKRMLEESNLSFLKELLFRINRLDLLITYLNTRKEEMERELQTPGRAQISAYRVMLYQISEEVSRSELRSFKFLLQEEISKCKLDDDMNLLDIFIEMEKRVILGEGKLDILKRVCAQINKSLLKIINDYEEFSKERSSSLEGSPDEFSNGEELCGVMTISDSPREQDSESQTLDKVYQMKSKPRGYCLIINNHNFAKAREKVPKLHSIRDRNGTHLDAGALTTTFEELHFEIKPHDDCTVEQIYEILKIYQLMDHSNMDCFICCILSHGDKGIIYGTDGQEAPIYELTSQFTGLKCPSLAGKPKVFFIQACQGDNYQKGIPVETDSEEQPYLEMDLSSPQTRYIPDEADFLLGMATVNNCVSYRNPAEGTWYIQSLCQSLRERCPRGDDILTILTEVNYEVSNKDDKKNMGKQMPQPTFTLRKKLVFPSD
Chain of human Epidermal Growth Factor Receptor (EGFR), EGFR (gene 1956) (P00533 whole entry, looked up): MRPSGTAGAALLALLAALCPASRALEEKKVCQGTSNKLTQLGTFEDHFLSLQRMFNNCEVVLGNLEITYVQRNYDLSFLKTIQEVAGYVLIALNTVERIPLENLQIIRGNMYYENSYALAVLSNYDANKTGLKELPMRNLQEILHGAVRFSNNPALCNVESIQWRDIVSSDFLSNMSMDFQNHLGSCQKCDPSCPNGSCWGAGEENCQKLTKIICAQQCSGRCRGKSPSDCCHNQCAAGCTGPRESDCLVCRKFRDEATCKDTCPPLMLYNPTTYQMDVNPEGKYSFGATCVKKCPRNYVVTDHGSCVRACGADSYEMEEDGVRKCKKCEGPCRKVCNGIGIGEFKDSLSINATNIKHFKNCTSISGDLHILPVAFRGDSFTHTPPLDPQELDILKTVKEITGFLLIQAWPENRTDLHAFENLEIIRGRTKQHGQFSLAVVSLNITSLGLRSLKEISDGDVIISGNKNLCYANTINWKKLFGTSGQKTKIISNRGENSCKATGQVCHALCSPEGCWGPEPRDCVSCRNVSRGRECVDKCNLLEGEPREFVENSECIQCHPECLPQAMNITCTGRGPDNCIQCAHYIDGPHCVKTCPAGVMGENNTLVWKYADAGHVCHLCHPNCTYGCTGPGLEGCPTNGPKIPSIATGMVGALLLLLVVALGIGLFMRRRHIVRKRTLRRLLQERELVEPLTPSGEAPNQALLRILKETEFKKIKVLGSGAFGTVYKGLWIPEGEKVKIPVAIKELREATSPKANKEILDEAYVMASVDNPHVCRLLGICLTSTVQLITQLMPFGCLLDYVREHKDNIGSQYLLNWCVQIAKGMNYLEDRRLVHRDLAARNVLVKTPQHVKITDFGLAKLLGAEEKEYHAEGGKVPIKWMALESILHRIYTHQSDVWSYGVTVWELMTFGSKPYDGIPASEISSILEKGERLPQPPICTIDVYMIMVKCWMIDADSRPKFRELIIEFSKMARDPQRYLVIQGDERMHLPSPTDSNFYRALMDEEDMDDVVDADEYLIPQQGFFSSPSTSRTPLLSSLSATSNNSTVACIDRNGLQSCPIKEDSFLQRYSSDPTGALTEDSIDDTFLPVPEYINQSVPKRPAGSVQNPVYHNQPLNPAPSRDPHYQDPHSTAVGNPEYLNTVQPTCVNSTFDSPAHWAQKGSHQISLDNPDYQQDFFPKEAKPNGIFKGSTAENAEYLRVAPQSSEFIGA
Chain of human AKT serine/threonine Kinase 2 (AKT2), AKT2 (gene 208) (P31751 whole entry, looked up): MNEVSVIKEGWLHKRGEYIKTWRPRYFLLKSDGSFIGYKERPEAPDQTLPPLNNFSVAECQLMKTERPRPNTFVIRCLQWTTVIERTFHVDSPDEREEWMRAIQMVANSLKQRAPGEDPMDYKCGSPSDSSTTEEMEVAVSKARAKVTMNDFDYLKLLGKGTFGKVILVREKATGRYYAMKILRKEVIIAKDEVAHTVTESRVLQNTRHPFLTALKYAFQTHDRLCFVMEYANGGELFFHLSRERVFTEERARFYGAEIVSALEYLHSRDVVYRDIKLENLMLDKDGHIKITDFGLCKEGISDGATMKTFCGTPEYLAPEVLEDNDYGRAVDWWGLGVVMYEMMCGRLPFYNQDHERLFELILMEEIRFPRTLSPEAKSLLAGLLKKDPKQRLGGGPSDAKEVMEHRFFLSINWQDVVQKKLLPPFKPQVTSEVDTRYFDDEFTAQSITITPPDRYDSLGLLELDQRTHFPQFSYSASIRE
Chain of human Casein Kinase 1-delta (CK1D), CSNK1D (gene 1453) (P48730 whole entry, looked up): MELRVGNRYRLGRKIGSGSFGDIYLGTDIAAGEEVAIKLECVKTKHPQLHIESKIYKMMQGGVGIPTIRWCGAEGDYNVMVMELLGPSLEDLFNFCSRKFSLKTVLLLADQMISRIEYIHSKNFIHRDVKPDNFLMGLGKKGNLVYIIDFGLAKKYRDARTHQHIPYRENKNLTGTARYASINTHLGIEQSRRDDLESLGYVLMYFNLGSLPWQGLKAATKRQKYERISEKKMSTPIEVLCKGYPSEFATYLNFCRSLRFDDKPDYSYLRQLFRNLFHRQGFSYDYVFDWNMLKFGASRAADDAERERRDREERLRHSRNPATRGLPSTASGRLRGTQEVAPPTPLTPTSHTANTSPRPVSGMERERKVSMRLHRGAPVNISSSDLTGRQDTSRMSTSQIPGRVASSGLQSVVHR
Chain of human Ephrin type-B Receptor 2 (EphB2), EPHB2 (gene 2048) (P29323 whole entry, looked up): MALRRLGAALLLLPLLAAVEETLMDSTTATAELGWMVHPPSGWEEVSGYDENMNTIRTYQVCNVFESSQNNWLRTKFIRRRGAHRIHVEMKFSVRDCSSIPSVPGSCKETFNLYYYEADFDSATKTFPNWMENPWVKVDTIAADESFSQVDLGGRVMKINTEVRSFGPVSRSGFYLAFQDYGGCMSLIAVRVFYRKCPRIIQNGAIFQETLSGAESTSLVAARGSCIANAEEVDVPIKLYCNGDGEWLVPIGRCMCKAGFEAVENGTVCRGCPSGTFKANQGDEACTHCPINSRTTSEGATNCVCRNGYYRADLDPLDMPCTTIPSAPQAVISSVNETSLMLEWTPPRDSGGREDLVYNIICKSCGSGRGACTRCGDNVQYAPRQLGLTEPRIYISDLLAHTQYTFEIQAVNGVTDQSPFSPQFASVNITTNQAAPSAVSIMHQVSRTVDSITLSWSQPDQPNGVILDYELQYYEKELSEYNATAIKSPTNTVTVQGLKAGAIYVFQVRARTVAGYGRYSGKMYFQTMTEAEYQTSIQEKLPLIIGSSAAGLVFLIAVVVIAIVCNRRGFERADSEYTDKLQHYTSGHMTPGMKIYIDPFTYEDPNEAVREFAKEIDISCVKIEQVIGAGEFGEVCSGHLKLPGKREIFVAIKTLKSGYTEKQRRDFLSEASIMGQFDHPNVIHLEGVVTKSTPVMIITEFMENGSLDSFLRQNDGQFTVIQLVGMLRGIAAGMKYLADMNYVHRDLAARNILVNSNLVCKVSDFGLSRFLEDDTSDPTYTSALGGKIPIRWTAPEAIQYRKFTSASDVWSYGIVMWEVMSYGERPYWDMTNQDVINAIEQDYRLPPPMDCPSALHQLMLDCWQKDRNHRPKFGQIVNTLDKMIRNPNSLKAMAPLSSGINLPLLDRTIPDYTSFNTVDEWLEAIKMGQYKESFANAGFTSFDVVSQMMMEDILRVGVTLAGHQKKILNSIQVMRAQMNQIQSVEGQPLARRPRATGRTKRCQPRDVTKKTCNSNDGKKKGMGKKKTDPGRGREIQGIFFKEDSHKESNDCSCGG
Chain of human FYN Proto-Oncogene, Src family Tyrosine Kinase (Fyn), FYN (gene 2534) (P06241 whole entry, looked up): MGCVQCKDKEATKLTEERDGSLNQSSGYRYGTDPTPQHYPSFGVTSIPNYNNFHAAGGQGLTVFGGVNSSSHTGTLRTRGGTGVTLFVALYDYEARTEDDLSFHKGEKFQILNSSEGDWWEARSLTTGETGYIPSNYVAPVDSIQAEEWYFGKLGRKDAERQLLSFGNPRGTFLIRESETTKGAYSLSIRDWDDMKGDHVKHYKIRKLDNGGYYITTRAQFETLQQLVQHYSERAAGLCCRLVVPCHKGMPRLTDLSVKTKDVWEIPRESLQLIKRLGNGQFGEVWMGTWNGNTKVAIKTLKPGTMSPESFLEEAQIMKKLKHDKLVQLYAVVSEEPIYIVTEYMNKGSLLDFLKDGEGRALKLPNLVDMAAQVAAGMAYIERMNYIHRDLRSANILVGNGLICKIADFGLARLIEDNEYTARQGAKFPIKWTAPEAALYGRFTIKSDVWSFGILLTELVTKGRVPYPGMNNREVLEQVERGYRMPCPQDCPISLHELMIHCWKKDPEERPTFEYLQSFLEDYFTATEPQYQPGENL
Chain of human Aurora Kinase A - serine/threonine-protein Kinase 6 (AurA), AURKA (gene 6790) (O14965 whole entry, looked up): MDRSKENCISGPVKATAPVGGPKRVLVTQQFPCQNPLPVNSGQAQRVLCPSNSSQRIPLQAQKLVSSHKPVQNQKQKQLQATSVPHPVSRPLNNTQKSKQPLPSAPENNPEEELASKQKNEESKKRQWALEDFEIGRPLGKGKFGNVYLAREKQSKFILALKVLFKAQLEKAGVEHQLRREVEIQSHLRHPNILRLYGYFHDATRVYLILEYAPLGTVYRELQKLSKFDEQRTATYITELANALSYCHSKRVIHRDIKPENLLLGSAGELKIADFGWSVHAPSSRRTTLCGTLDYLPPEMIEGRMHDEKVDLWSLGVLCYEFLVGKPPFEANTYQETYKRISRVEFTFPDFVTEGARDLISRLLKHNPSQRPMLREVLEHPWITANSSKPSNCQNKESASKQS

## ClC1(Cl)C2(Cl)C3(Cl)C4(Cl)C(Cl)(Cl)C5(Cl)C3(Cl)C1(Cl)C5(Cl)C24Cl (stereo unspecified)
[1]
  outcome: inactive
[2]
  outcome: inactive

## CC(C)(OO)c1ccccc1
[1]
  outcome: inactive

## O=C1C2(Cl)C3(Cl)C4(Cl)C(Cl)(Cl)C5(Cl)C3(Cl)C1(Cl)C5(Cl)C24Cl (stereo unspecified)
[3]
  outcome: inactive

## CC(=O)[O][Hg][c]1ccccc1
[4]
  AC50: 8.22 µM (active)
[2]
  AC50: 9.71 µM (active)
[5]
  AC50: 33.4 µM (active)
[6]
  AC50: 9.74 µM (active)

## O=c1[nH]c(=O)[nH]c(=O)[nH]1
[4]
  outcome: inactive

## CCCCCCCCc1ccc(O)cc1
[7]
  outcome: inactive

## O=[N+]([O-])c1ccc(O)c([N+](=O)[O-])c1
[7]
  outcome: inactive
[6]
  outcome: inactive

## O=C(O)C(Cl)(Cl)Cl
[8]
  outcome: inactive

## NC(=O)O
[9]
  outcome: inactive

## Cn1sc(Cl)cc1=O
[10]
  outcome: inactive

## CC(C)(C)c1cc(O)ccc1O
[11]
  outcome: inactive
